# Screens as filed in PubChem BioAssay.
# Shown are actives, neighbours in structure and some others; about 7.9% of the full set was active somewhere.
# HCV inhibitor = HCV inhibition; Huh7.5.1 HCVcc-Cre infection, luciferase reporter, 44 h; Potency, µM (top dose mostly 41.8 µM), for inactives: at the top dose activity change, negative = inhibition, usual class: inhibitors; 3.4% of 340,000 active; AID 651820; active = well fitted inhibition curve with a large enough effect; inconclusive = small, poorly fitted or top-dose-only effect, or another doubt; inactive = no such curve, though single readings can be large or run the other way; note: potency is the fitted concentration of half-maximal effect
#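 1,000 cells/well; 4 h culture; + compound; + HCVcc-Cre (~0.5 moi); 44 h; luciferase substrate, RT 15 min; read 15 sec.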
# Marburg entry inh = blocks Marburg virus binding to or entry into cells. Marburg virus pseudotyped entry inhibition, cell reporter. Potency, µM (series often up to 37.8 µM), for inactives: at the top dose activity change, negative = inhibition, most hits filed as inhibitors. 1.8% of 300,000 active; calls by dose curve; tested in HEK293 cells; note: potency is the fitted concentration of half-maximal effect
# HCMV antiviral = blocks human cytomegalovirus replication; AID 1259415; activity change, negative = inhibition, % at 57.5 µM; HFF cells, HCMV-luciferase reporter, 72 h; active compounds read low; 4.5% of 410,000 active; in the data active = activity change below about -60%; inconclusive = no clear call, values can overlap the other calls; inactive = above about -39%
#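 Luciferase read-out from HCMV-luciferase-infected HFFs (MOI 1 PFU/cell) 72 h post infection at 37C; compounds added after 16 h cell attachment; activity normalized between buffer-only basal and Salinomycin (10uM) inhibitor controls.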
# FMDV inh = blocks foot and mouth disease virus; FMDV antiviral cell-based qHTS; Potency, µM (doses to about 57.9 µM), for the others: top-dose activity change, negative = inhibition, usual class: inhibitors; 1.2% of 410,000 active; calls by dose curve; tested in HEK293T cells; note: read-out not given here; potency is the fitted concentration of half-maximal effect; nearly all actives have a fitted effect of over 45% in size
# Lassa entry inh = inhibitors of Lassa virus binding or cell entry; Lassa virus pseudotype entry inhibition, cell reporter; Potency, µM (titrated, usually from 37.9 µM), without a hit: top-dose activity change, negative = inhibition, usual class: inhibitors; 1.2% of 300,000 active; calls by dose curve; tested in HEK293 cells; note: potency is the fitted concentration of half-maximal effect; nearly all actives have a fitted effect of over 50% in size
# Starred values were filed as active, the others as inactive; u = inconclusive; x = not tested or not shown; [ ] = remark or other dose. % is set by controls: 0 for no effect and ±100 for the full control effect.
SMILES,HCV inhibitor,Marburg entry inh,HCMV antiviral,FMDV inh,Lassa entry inh
COc1ccc(-c2nc(C(N)=O)c3[nH]c(=O)n(-c4cccc(Cl)c4)c3n2)cc1OC,u,u,-30.0,u,u
COc1cc(OC)c(OC)cc1CN1CCCC(C(=O)c2ccccc2SC)C1 (stereo unspecified),-0.7%,u,-11.3,-0.7%,-20.5%
CCN(CC)S(=O)(=O)c1ccc(S(=O)(=O)N(Cc2ccccn2)Cc2ccco2)cc1,10µM*,-12.4%,-22.7,x,u
CCc1noc2nc(C)n(CC(=O)O)c(=O)c12,x,5.0%[46.1 µM],-0.4,-7.2%,14.6%[46.1 µM]
Cc1cc(Br)cn2c(Cc3cccc(Cl)c3)c(-c3ccco3)nc12,x,x,4.2,-17.9%,x
Cc1ccc(Oc2nc(C(F)(F)F)nc3ccccc23)cc1,-1.5%,4.0%,-69.1*,-26.8%,7.5%
O=C(NCc1ccccc1Cl)c1ccc(-n2cnc3cccnc32)cc1,x,x,-93.7*,3.6%,6.7%[46.1 µM]
COc1ccc(-c2cc(NC=O)c3ncc(-c4ccc(OC)c(OC)c4)n3c2)cc1OC,x,x,-1.0,u,x
CC1(C(=O)NS(=O)(=O)C2CC2)CCN(C(=O)c2ccc3c(c2)OCO3)C1 (stereo unspecified),x,x,2.4,-3.6%,x
CCC1(C2CCN(Cc3ccccc3Cl)CC2)NC(=O)N(CC2COc3ccccc3O2)C1=O (stereo unspecified),x,x,x,-17.4%,x
CN(CC(=O)Nc1cccc(F)c1)C(=O)c1cccc(S(=O)(=O)N2CCN(Cc3ccccc3)CC2)c1,x,x,u,-47.0%,x
CC1CCc2[nH]c3ccc(C(=O)N(C)CC(=O)Nc4ccccc4Cl)cc3c2C1 (stereo unspecified),u,-26.2%,-8.3,-0.7%,-27.2%
CN(C)C(=O)N1CCN(c2nc(-c3ccccc3)cs2)CC1,-12.2%,x,53.4,18.5%,x
COc1cccc(Cn2cccc(NC(=O)NCc3ccccc3)c2=O)c1,u,-4.4%[46.1 µM],16.1,-14.5%,u
CC(C)C[C@@H](CN1CCCC1CN1C(=S)NC[C@@H]1Cc1ccc(O)cc1)N1C[C@H](Cc2ccc(O)cc2)N(CC2CCCCCC2)C1=S (stereo partly specified),u,x,-90.5*,u,x
CCNC(=O)C1(C)CCCN1Cc1cccc(C(F)(F)F)c1 (stereo unspecified),x,x,-40.0,-6.6%,x
CCC(=O)Nc1cccc(-c2ccc(N3CCC(C)CC3)nn2)c1,-5.1%,x,-67.0*,-73.9%,x
COc1cc(NC(=O)Nc2nnc([C@H]3C[C@H](O)[C@@H](CO)O3)s2)cc(OC)c1OC,x,x,20.2,u,x
COc1cccc(NC(=O)c2cccc(NC(=O)c3ccco3)c2)c1,x,x,u,5.8%,x
Cn1c(NCc2ccco2)nc2c1c(=O)n(Cc1ccc(Cl)c(Cl)c1)c(=O)n2C,15.0%,-23.7%[46.1 µM],19.3,31.6µM*,-23.1%
COc1ccc2cc(Br)ccc2c1CC(=O)NC1CC(C)(C)NC(C)(C)C1,11.2µM*,18.3µM*,48.5,0.0%,u
COc1ccc(N2CCN(CCCn3c(=S)[nH]c4ccccc4c3=O)CC2)cc1,u,x,-71.8*,1.4%,x
COc1ccc(C(=O)NC(C)c2ccccc2)cc1Br (stereo unspecified),-10.7%,-18.2%,u,-16.6%,u
Cc1cc(N/N=C/c2ccc(O)cc2)c2cccc(C)c2n1,u,x,u,-10.7%,x
COc1ccc(OC)c(-n2nnnc2SCC(=O)Nc2ccc3c(c2)OCCO3)c1,u,-17.5%,1.4,x,0.9%
SMILES,HCV inhibitor,Marburg entry inh,HCMV antiviral,FMDV inh,Lassa entry inh
Cc1ccc(CC(NC(=O)c2ccccc2)C(=O)N2CCCC2C(=O)O)cc1 (stereo unspecified),16.9%,0.5%,-107.1*,2.3%,5.4%
COc1ccc(OC)c(-c2csc(NC(=O)COC(=O)c3ccc(NC(=O)CC#N)cc3)n2)c1,u,x,x,-23.3%,x
Cc1cccc(C(=O)N2CCc3cc(-c4nc(NC(=O)Cn5nnc6ccccc6c5=O)sc4C)ccc32)c1,-11.5%,6.7%,x,x,-9.4%
CCC1CCCCN1C(=O)COc1ccc(N(C)S(=O)(=O)c2ccc(C)cc2)cc1 (stereo unspecified),10µM*,x,-27.1,u,x
COc1cc2ncn(-c3cc(OC(C)c4ccccc4Cl)c(C(N)=O)s3)c2cc1OC (stereo unspecified),x,x,x,x,2.5µM*
N=c1oc2ccc(Br)cc2cc1C(=O)NC1CCCCCC1,12.6%,x,u,0.0%,x
CC(Sc1nc(NC(C)(C)C)nc(N(C)C)n1)C(=O)Nc1ccccc1 (stereo unspecified),-21.3%,-1.8%[46.1 µM],-60.8*,u,x
COc1cccc(-c2cc(=O)c3cc(NC(=O)c4ccc(N(C)C)cc4)ccc3[nH]2)c1,-3.9%,u,x,-19.9%,0.92µM*
CCNC(=O)N[C@H]1CC[C@@]23CCCN2C(=O)CCC[C@H]3C1Cc1ccccc1 (stereo partly specified),x,x,-6.0,x,x
COC(=O)c1nn(-c2ccccc2)c2nnc(Cc3ccc(C)cc3)c(=O)n12,-5.5%,u,-108.1*,-1.0%,2.5%
C=CCn1c(SCC(=O)Nc2ccc(S(N)(=O)=O)cc2)nnc1-c1cnccn1,7.4%,u,u,27.4%,-1.9%[46.1 µM]
COc1cc(/C=C2/NC(=O)NC2=O)ccc1OCC(=O)Nc1ccc(F)cc1,18.9%,-4.1%,-14.8,-14.2%,0.2%
COCCCNC(=O)c1sc2nc(C)c(C(=O)Nc3ccc(Cl)cc3)c(-c3ccc(Br)cc3)c2c1N,x,u,-76.5*,-16.1%,1.2%[46.1 µM]
CCOc1ccc(/C=C2\SC(=S)N(CCCC(=O)NCCCN3CCOCC3)C2=O)cc1,-16.2%,u,-95.0*,11.2µM*,u
C[C@@H](NC(=O)c1coc(=O)c(Br)c1)c1ccccc1,u,u,6.7,39.8µM*,u
COc1cccc2c1C(=O)c1c(O)c3c(c(O)c1C2=O)C[C@@](O)(C(=O)CO)C[C@@H]3O[C@H]1C[C@H](N)[C@H](OC2CCCCO2)[C@H](C)O1 (stereo partly specified),x,1.25µM*,x,x,1.12µM*
C/C=C(\C)C(=O)OC1[C@H](OC(C)=O)C2(CO)C(CC1(C)C)C1=CCC3C4(C)CCC(O[C@@H]5O[C@H](C(=O)O)[C@@H](O[C@@H]6O[C@H](CO)[C@@H](O)[C@H](O)[C@H]6O)[C@H](O)[C@H]5O[C@H]5O[C@H](CO)[C@@H](O)[C@H](O)[C@H]5O)[C@](C)(CO)C4CCC3(C)[C@]1(C)C[C@H]2O (stereo partly specified),3.16µM*,x,x,28.2µM*,x
Cc1nnc(Oc2ccccc2)c2ccccc12,u,21.2%,-1.2,18.3%,-15.7%
Nc1nc(-c2ccc(Cl)cc2)nnc1-c1ccc(Br)cc1,8.5%,u,-4.7,12.2%,8.8%[46.1 µM]
O=C(NNCc1ccccc1)c1ccccn1,7.9%,u,29.4,11.0%,u
O=C(/C=C/c1cccc(C(F)(F)F)c1)NNC(=O)c1ccncc1,u,-1.9%[46.1 µM],-76.4*,-18.3%,5.5%
Cc1ccc(CS(=O)(=O)c2ncc(Cl)c(C(=O)Nc3nc4ccc(C)cc4s3)n2)cc1,x,u,-107.0*,u,u
O=C(Sc1cccc2cccnc12)c1ccc(F)cc1,x,x,-100.1*,x,x
Cc1ccc(NC(=O)C2CCN(c3nc(-c4ccc(C(C)C)cc4)no3)CC2)c(Cl)c1,x,x,-69.4*,u,u
CCOc1ccc(NC(=O)Cn2nc(-c3ccccc3Cl)n(CC)c2=S)cc1,u,u,-61.6*,u,-29.2%
